# Compound activity: PubChem BioAssay, National Center for Advancing Translational Sciences (NCATS)
# Rows were chosen to be rich in hits. Some 5.9% of all compounds tested hit in one or more screens of this group.
# TrxR1 substrate: rat thioredoxin reductase 1 substrate activity. purified TrxR1 substrate turnover, NADPH consumption readout. actives 0.01% (n = 390,000). Potency, µM (top dose mostly 114 µM), inactives show at the top dose activity change, negative = substrate turnover. O89049; further: potency means the concentration at half of the fitted maximal effect; nearly all actives have a fitted effect of over 50% in size
#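 Rat TrxR1, dispensed at 90 nM, was prereduced with 400 uM NADPH (final) for 5 min at ~22 deg C, then incubated with compound 15 min before 400 uM selenite. A first-read NADPH fluorescence drop versus no-compound background flagged substrates.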
# FBPA coupling cs: coupling enzyme interference in Giardia aldolase counter-screen; coupling enzyme system counterscreen, AmpLite Red fluorescence; activity change, negative = inhibition, % at 58.2 µM, hits read low; actives 0.67% (n = 290,000); AID 2472; in the data active means activity change below about -30%
#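 Final compound at 57.5 uM, incubated 10 min at RT with coupling enzyme reagent (glyceraldehyde-3-phosphate), then 20 min with substrate and AmpLite Red detection. Fluorescence read at 525/598 nm; tests interference with the coupling assay, not aldolase inhibition.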
# GALK inh: inhibitors of human galactokinase. Potency, µM (series often up to 57.5 µM), without a hit: top-dose activity change, negative = inhibition, actives largely listed as inhibitors. actives 0.007% (n = 270,000). AID 1868. Purified GALK, Kinase-Glo residual ATP luminescence. P51570; further: potency means the concentration at half of the fitted maximal effect
# Target sequence (P51570 whole entry, looked up): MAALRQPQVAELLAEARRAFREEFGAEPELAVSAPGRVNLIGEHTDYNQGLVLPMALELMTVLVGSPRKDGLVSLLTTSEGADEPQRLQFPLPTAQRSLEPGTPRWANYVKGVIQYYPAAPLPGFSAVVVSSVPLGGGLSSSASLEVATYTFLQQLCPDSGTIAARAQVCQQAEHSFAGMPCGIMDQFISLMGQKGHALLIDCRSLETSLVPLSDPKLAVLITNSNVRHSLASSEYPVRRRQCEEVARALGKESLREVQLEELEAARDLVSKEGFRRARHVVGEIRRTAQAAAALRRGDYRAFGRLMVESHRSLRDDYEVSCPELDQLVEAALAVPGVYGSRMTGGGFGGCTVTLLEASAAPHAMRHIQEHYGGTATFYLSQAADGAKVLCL
#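 Compounds were pin-transferred into ATP buffer (35 uM final), then GALK plus galactose (5 nM, 100 uM final) was added. After 1 h at room temperature, Kinase-Glo Plus was added and luminescence read after 10 min.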
# Gal4-VP16 FLuc: counter-screen for ROR gamma inhibitors: Gal4-VP16 reporter. Drosophila S2 Gal4-VP16 UAS-luciferase, luminescence, 20 h. Potency, µM (top dose mostly 53.6 µM), for inactives: at the top dose activity, negative = inhibition, most hits filed as inhibitors. actives 3.5% (n = 310,000);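 further: Gal4-VP16 expression switched on by copper sulfate through the metallothionein promoter; potency means the concentration at half of the fitted maximal effect; nearly all actives have a fitted effect of over 50% in size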
# rTrxR1 inhibitor: rat TrxR1 inhibition. O89049. recombinant rTrxR1, NADPH fluorescence consumption, selenite substrate. Potency, µM (highest dose often 114 µM), without a hit: top-dose activity change, negative = inhibition, hits mostly inhibitors. actives 1% (n = 390,000). AID 588453; further: potency means the concentration at half of the fitted maximal effect; nearly all actives have a fitted effect of over 65% in size
#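 Rat TrxR1 (90 nM in the dispensed reagent) was pre-reduced with 400 uM NADPH for 5 min at room temperature, then incubated with compound for 15 min. After 400 uM selenite was added, NADPH fluorescence (Ex 340/Em 450 nm) was followed for 8 min.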
# RORg inh: ROR gamma (mouse) transcription inhibition; actives 5.4% (n = 310,000); Drosophila S2 Gal4-RORgamma UAS-luciferase reporter, 20 h; P51450; Potency, µM (series often up to 53.6 µM), inactives show top-dose activity change, negative = inhibition, actives largely listed as inhibitors; further: potency means the concentration at half of the fitted maximal effect; nearly all actives have a fitted effect of over 60% in size
#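 Drosophila Schneider cells stably carrying a metallothionein-driven Gal4 DBD–ROR gamma fusion and a UAS-Photinus luciferase reporter were exposed to compound for 1 hr, then induced with copper sulfate (700 uM final) for 20 hr at ambient temperature before luminescence reading.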
# * hit, by the source's call; u = inconclusive; x = no result shown; [ ] = dose if it differs, or a comment. Unless noted, the call rests on the fitted dose curve; in most records, active means well fitted curve in the direction sought with a large enough effect; inconclusive means small, poorly fitted or top-dose-only effect, or another doubt; inactive means no such curve, though single readings can be large; an effect the other way counts as inactive or inconclusive. On the % scale 0 is the no-effect control and ±100 the full control effect.
SMILES,TrxR1 substrate,FBPA coupling cs,GALK inh,Gal4-VP16 FLuc,rTrxR1 inhibitor,RORg inh
O=C(CCl)N=c1sccn1Cc1ccccc1Cl,3%,2,-2%,u,25µM*,u
C=CCc1cccc(/C=N/NC(=O)CNc2cccc3ccccc23)c1O,-6%,-20,x,1.1µM*,-10%,0.56µM*
CN1CC(C(=O)O)Cc2c1ccc1ccccc21 (stereo not given),317%,-46*,-4%,-6%,24%,-7%
Cc1ccc(-n2c(SCC(=O)c3c(N)n(C)c(=O)n(C)c3=O)nc3sc4c(c3c2=O)CCCC4)c(C)c1,-2%,1,2%,-2%,4%,19%
O=C(COc1ccccc1C(=O)NCc1ccccc1)Nc1ccc(Br)cc1,13%,x,x,x,10%,x
S=c1[nH]nc(-c2cccc(Cl)c2)n1/N=C/c1ccco1,3%[57.1 µM],-4,x,u,-34%[57.1 µM],u
COc1ccccc1C/C(N)=N/OC(=O)c1ccc(C)c([N+](=O)[O-])c1,1%,-2,-2%,-11%,11%,39%
O=C(CSc1nncs1)Nc1nnc(-c2ccccc2)o1,4%,x,4%,u,14%,11µM*
Cc1cccc2sc(N(CCCN(C)C)C(=O)c3ccc(S(=O)(=O)N4CCc5ccccc5C4)cc3)nc12,-10%,-3,5%,11µM*,-7%,u
CCCCN(CCCC)Cc1ccc(C(=O)NNC(=O)Nc2ccc(Cl)cc2)o1,7%,-1,1%,-2%,35%,-10%
CCOC(=O)C1=C(Cc2ccc(F)cc2)C(=O)c2ccccc2C1=O,-22%,-57*,0%,-26%,6.3µM*,14µM*
CCOC(=O)C1=C(O)/C(=C\c2ccc(CNS(=O)(=O)c3ccc(Br)cc3)o2)N=C1C,0%,-4,0%,-2%,14µM*,23%
COc1ccc(CCNC(=O)c2ccco2)cc1OC,-3%[57.1 µM],1,1%,11%,20%[57.1 µM],7%
CC1CCN(C(=O)N2c3ccccc3Sc3ccccc32)CC1,6%[57.1 µM],5,0%,-3%,11%[57.1 µM],6%
Cc1ccc(-n2[nH]c(C)c(C=Nc3cc(C)ccn3)c2=O)cc1,-11%,0,1%,x,-9%,-2%[0.365 µM]
CCCCNC(=O)c1ccc(Cn2c(=S)[nH]c3c([nH]c4ccc(OC)cc43)c2=O)cc1,10%,3,0%,18µM*,-5%,13µM*
Oc1c(Cl)cc(Cl)cc1/C=C/c1ccc2cccc(O)c2n1,6%[57.1 µM],-8,-6%,7.1µM*,16%[57.1 µM],2.5µM*
Nc1ccc2nc(CN3CCOCC3)[nH]c2c1,22%,-32*,0%,5%,15%,6%
Cc1ccc(C)c(Oc2ncnc(N)c2[N+](=O)[O-])c1,0%,3,2%,4%,13%,16%
CC(=O)OCC(=O)[C@@]12OC3(CCCC3)O[C@@H]1C[C@H]1[C@@H]3CCC4=CC(=O)C=C[C@]4(C)[C@@]3(F)[C@@H](O)C[C@@]12C,4%,-4,3%,-8%,12%,8.9µM*
Cc1ccc[n+](/C(C(=S)NCc2ccco2)=C(/[O-])c2ccccc2Cl)c1,-11%,-32*,0%,16%,u,-29%
COc1ccc(CNC(=O)CN(Cc2ccc(Cl)cc2)C(=O)c2csnn2)cc1,1%,0,14%,-9%,26%,0%
Cc1ccc(C)c2[nH]c(=O)c(CCNC(=O)c3cc4ccccc4o3)cc12,9%,1,0%,13µM*,14%,-59%
CCCCn1nc(C(=O)Nc2nc3c(s2)CCCC3)c2ccccc2c1=O,-1%,0,-2%,u,9%,11µM*
O=S(=O)(c1ccc(NC(=S)NN=Cc2ccccc2O)cc1)N1CCCCC1,-5%[11.4 µM],x,x,x,-18%[11.4 µM],x
SMILES,TrxR1 substrate,FBPA coupling cs,GALK inh,Gal4-VP16 FLuc,rTrxR1 inhibitor,RORg inh
COC(C(=O)C(O)C(C)O)C1Cc2cc3cc(OC4CC(OC5CC(O)C(O)C(C)O5)C(O)C(C)O4)c(C)c(O)c3c(O)c2C(=O)C1OC1CC(OC2CC(OC3CC(C)(O)C(O)C(C)O3)C(O)C(C)O2)C(O)C(C)O1 (stereo not given),-11%,x,x,0.79µM*,-23%,0.71µM*
Cc1ccc(S(=O)(=O)c2nc(S(C)(=O)=O)sc2N2CCCCCC2)cc1,-9%,x,-2%,-16%,4%,10%
Cc1cc(C)cc(NC(=S)NCCSc2ccc(Cl)cc2)c1,0%[57.1 µM],0,2%,5µM*,4%[57.1 µM],2.8µM*
NC(=O)c1nsc(C(=O)N(Cc2ccccc2F)C(C(=O)NCC2CCCO2)c2ccc(F)cc2)c1N (stereo not given),15%,2,0%,-14%,-2%,u
O=C(OCc1ccccc1)c1ccc(Br)o1,-7%,0,3%,-2%,10%,-3%
CCOC(=O)c1cc(-c2ccccc2)sc1NC(=S)Nc1cc(C)ccn1,-5%,-1,0%,2.2µM*,-2%,1µM*
Cc1ccc(-n2ncc(C(=O)N3CCN(C(=O)c4ccco4)CC3)c2C2CCN(C(=O)OC(C)(C)C)CC2)cc1C,-8%,x,7%,0%,28µM*,-4%
Cc1cnc(C(=O)Nc2ccccc2-c2ccc(C)o2)cn1,-14%,-13,0%,u,u,7.1µM*
C[C@@H](NC(=O)c1nc[nH]c1C(=O)OCc1ccccc1)c1ccccc1,-7%[57.1 µM],x,x,x,17%,x
Cc1nn(-c2ccccc2)cc1/C=N/NC(N)=S,-5%[57.1 µM],0,-3%,4.5µM*,4%[57.1 µM],2.5µM*
CN1C(=O)/C(=C/c2ccccc2OCc2ccc(C(=O)O)cc2)NC1=S,-17%,6,-2%,-21%,u,10%
COc1cc2[nH]c(=S)nc(NCc3ccc(Cl)cc3)c2cc1OC,9%,0,-3%,7.1µM*,20%,5µM*
Cn1c(CSc2nc3ccccc3s2)n[nH]c1=S,-1%,0,0%,-6%[0.365 µM],-7%,u
COc1cccc(-c2nc(S(=O)(=O)c3ccc(C)cc3)c(N3CCCCCC3)o2)c1,1%,x,x,x,26%,x
CC(C)(C)C(=O)Nc1ccc(NC(=O)c2ccco2)nc1,3%,1,2%,0.56µM*,27%,0.2µM*
COc1ccc(NC(=O)c2ccco2)cc1N,-5%,-41*,1%,-17%,2%,23%
CCOC(=O)C1CCN(S(=O)(=O)c2ccc3c(ccn3C)c2)CC1,-5%,3,0%,-5%,11%,5%
CC(C)NC(=S)N/N=C1\CCCCc2ccccc21,-6%,0,0%,2µM*,9%,0.79µM*
CN1CCC(N(C)S(=O)(=O)c2ccc(C(C)(C)C)cc2)CC1,1%,8,4%,-6%,13%,7%
Cc1c(NC(=O)c2noc(C(C)C)c2[N+](=O)[O-])c(=O)n(-c2ccccc2)n1C,-2%,-1,4%,7%,-2%,9%
